We go through 18 compounds from article PMC5540273 (PLoS ONE, 2017).

Where two headings read alike, the source gives them in different places.

Holding throughout (details): n = 1
The subject of assay [1] is T1, DRAK1.
T1 construct: gene STK17A

Assay [2] deals with T2, DRAK2.
T2 construct: gene STK17B

For assay [3], the system named is DYRK1A.
The test system of assay [4] is DYRK1B.
The test system of assay [5] is DYRK2.
Assay [6] deals with EGFR.
The test system of assay [7] is EIF2AK1.
The test system of assay [8] is EPHA1.
Assay [9] has as its system EPHA2.
Assay [10] deals with EPHA3.
The mark [11] stands for this setting: concentration: 1 μM, replicates: in singlicate.
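Further: KINOMEscan kinase panel screen.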

Take `Cl.c1ccc(-c2n[nH]cc2-c2ccnc(-c3ccc(CN4CCOCC4)cc3)c2)nc1` [GW776245]: the “%Inh” value amounted to 0% in assay [1] (setting [11]); 20% in assay [2] (setting [11]); 0% in [3] (setting [11]); 0% in assay [4] (setting [11]); 0% in assay [5] (setting [11]); 34% in assay [6] (setting [11]). The “%Inh” value in assay [7] (setting [11]) came out at 0%; in assay [8] (setting [11]), 7%; in assay [9] (setting [11]), 6%; in assay [10] (setting [11]), 1%.

For `CS(=O)(=O)c1ccc(-c2nc3n(c2-c2ccncc2)CCC3)cc1` [SKF-105942], the “%Inh” value in assay [1] (setting [11]) came to 0%; in assay [2] (setting [11]), 0%; in assay [3] (setting [11]), 20%; in assay [4] (setting [11]), 0%; in assay [5] (setting [11]), 5%; in assay [6] (setting [11]), 5%. The “%Inh” value in assay [7] (setting [11]) is listed as 13%; in assay [8] (setting [11]), 1%; in assay [9] (setting [11]), 6%; in assay [10] (setting [11]), 0%.

Turning to `Cn1ccc2ncnc(Oc3ccc(NC(=O)Nc4ccccc4)cc3)c21`, the “%Inh” value in assay [1] (setting [11]) was 0%; in assay [2] (setting [11]), 0%; in assay [3] (setting [11]) it was 6%; in assay [4] (setting [11]), 40%; in [5] (setting [11]), 0%; in [6] (setting [11]) it was 3%. The “%Inh” value in assay [7] (setting [11]) is reported as 22%; in assay [8] (setting [11]) it was 7%; in assay [9] (setting [11]), 0%; in assay [10] (setting [11]), 0%.

For `Cl.O=C(Nc1cccc(-c2nn3ncccc3c2-c2ccnc(Nc3cccnc3)n2)c1)c1c(F)cccc1F` [GSK312879], the “%Inh” value in assay [1] (setting [11]) was found to be 1%; in assay [2] (setting [11]), 0%; in assay [3] (setting [11]), 22%; in assay [4] (setting [11]) it was 18%; in [5] (setting [11]) it was 6%; in assay [6] (setting [11]), 98.9%. Moreover, the “%Inh” value in assay [7] (setting [11]) amounted to 17%; in [8] (setting [11]) it was 4%; in assay [9] (setting [11]), 0%; in [10] (setting [11]), 2%.

Consider `Cc1cccc(-c2nc(Nc3ccc4[nH]ncc4c3)c3ccccc3n2)n1` [GW857175], for which the “%Inh” value in [1] (setting [11]) was 13%; in [2] (setting [11]), 10%; in [3] (setting [11]), 24%; in [4] (setting [11]), 11%; in assay [5] (setting [11]), 40%; in [6] (setting [11]) it was 0%. Further, the “%Inh” value is recorded as 5% in [7] (setting [11]), 12% in [8] (setting [11]), 1% in assay [9] (setting [11]) and 0% in [10] (setting [11]).

With `Cc1cccc(-c2nc(-c3ccc(S(C)(=O)=O)cc3)sc2-c2ccnc(NCCc3ccccc3)c2)c1`, the “%Inh” value in [1] (setting [11]) is on record as 0%; in assay [2] (setting [11]), 10%; in assay [3] (setting [11]), 0%; in assay [4] (setting [11]), 51%; in assay [5] (setting [11]) it was 0%; in assay [6] (setting [11]) it was 0%. Moreover, the “%Inh” value in [7] (setting [11]) turned out to be 1%; in assay [8] (setting [11]) it was 0%; in assay [9] (setting [11]) it was 0%; in [10] (setting [11]), 9%.

Take `CC(C)(C)c1ccc(C(=O)Nc2cn3cc(-c4cccnc4)ccc3n2)cc1`: the “%Inh” value came out at 10% in [1] (setting [11]); 5% in [2] (setting [11]); 42% in assay [3] (setting [11]); 65% in [4] (setting [11]); 51% in assay [5] (setting [11]); 17% in assay [6] (setting [11]). Moreover, the “%Inh” value worked out at 3% in assay [7] (setting [11]), 12% in assay [8] (setting [11]), 12% in assay [9] (setting [11]) and 9% in assay [10] (setting [11]).

Consider `COc1ccccc1CNC(=O)c1cc(C(=O)c2ccccc2C)c[nH]1` [GSK364507], for which the “%Inh” value in assay [1] (setting [11]) turned out to be 1%; in assay [2] (setting [11]) it was 12%; in [3] (setting [11]), 17%; in [4] (setting [11]), 19%; in [5] (setting [11]) it was 0%; in [6] (setting [11]) it was 36%. For the same compound, the “%Inh” value turned out to be 0% in [7] (setting [11]), 25% in assay [8] (setting [11]), 13% in [9] (setting [11]) and 0% in assay [10] (setting [11]).

Take `CCn1c(-c2cccnc2O)nc2cnccc21` [SB-736715]: the “%Inh” value stood at 0% in assay [1] (setting [11]); 0% in [2] (setting [11]); 0% in assay [3] (setting [11]); 54% in [4] (setting [11]); 0% in assay [5] (setting [11]); 7% in assay [6] (setting [11]). Further, the “%Inh” value in assay [7] (setting [11]), in assay [8] (setting [11]), in assay [9] (setting [11]) and in [10] (setting [11]) was 0% each time.

On to `Cc1ccc(C(=O)Nc2ccc(Nc3ccnc4cc(-c5ccccn5)ccc34)cc2O)cc1.Cl` [GW440146], for which the “%Inh” value is given as 0% in [1] (setting [11]); 11% in assay [2] (setting [11]); 18% in [3] (setting [11]); 0% in assay [4] (setting [11]); 0% in assay [5] (setting [11]); 32% in [6] (setting [11]). The “%Inh” value was determined as 0% in [7] (setting [11]), 4% in assay [8] (setting [11]), 0% in [9] (setting [11]) and 0% in assay [10] (setting [11]).

As for `C[C@@H]1CCCCN1c1cc(-c2ccc3c(N)n[nH]c3c2)nc(N)n1` [GSK2258759], the “%Inh” value in assay [1] (setting [11]) was found to be 96%; in assay [2] (setting [11]), 0%; in assay [3] (setting [11]) it was 0%; in assay [4] (setting [11]), 0%; in assay [5] (setting [11]) it was 10%; in [6] (setting [11]) it was 18%. Besides, the “%Inh” value in assay [7] (setting [11]) was found to be 0%; in [8] (setting [11]), 8%; in assay [9] (setting [11]) it was 0%; in [10] (setting [11]) it was 7%.

On to `O=C(Nc1ccccc1)Nc1cccc(Oc2ccc3nccn3n2)c1`, for which the “%Inh” value in [1] (setting [11]) is 0%; in assay [2] (setting [11]), 1%; in assay [3] (setting [11]), 0%; in assay [4] (setting [11]) it was 45%; in assay [5] (setting [11]) it was 0%; in assay [6] (setting [11]), 33%. Further, the “%Inh” value in [7] (setting [11]) came out at 0%; in [8] (setting [11]), 14%; in assay [9] (setting [11]), 30%; in [10] (setting [11]) it was 34%.

`Cc1cccc(-c2cc(Nc3ccncc3)c3ccccc3n2)n1` [GSK223675]: the “%Inh” value in assay [1] (setting [11]) was found to be 0%; in assay [2] (setting [11]) it was 0%; in assay [3] (setting [11]), 8%; in assay [4] (setting [11]) it was 0%; in [5] (setting [11]) it was 18%; in assay [6] (setting [11]), 17%. The “%Inh” value in assay [7] (setting [11]) came out at 0%; in [8] (setting [11]), 4%; in assay [9] (setting [11]), 0%; in assay [10] (setting [11]) it was 0%.

Regarding `COc1cc2nccc(Nc3ccc(NC(=O)c4ccc(C)cc4)c(O)c3)c2cc1OC.Cl` [GW440132], the “%Inh” value in assay [1] (setting [11]) was 0%; in [2] (setting [11]) it was 0%; in assay [3] (setting [11]), 11%; in assay [4] (setting [11]), 7%; in assay [5] (setting [11]) it was 18%; in [6] (setting [11]), 0%. For the same compound, the “%Inh” value in [7] (setting [11]) worked out at 0%; in assay [8] (setting [11]), 17%; in assay [9] (setting [11]), 8%; in assay [10] (setting [11]), 0%.

Take `Cc1ccc(NC(=O)Nc2cc(C(C)(C)C)nn2-c2ccccc2)cc1` [GSK1014915]: the “%Inh” value is 0% in assay [1] (setting [11]); 1% in assay [2] (setting [11]); 33% in assay [3] (setting [11]); 11% in assay [4] (setting [11]); 3% in assay [5] (setting [11]); 38% in assay [6] (setting [11]). Besides, the “%Inh” value in [7] (setting [11]) is listed as 0%; in [8] (setting [11]) it was 7%; in [9] (setting [11]), 7%; in assay [10] (setting [11]), 0%.

As for `Cc1ccc(NC(=O)Nc2cccc(C(F)(F)F)c2)cc1` [GSK955403], the “%Inh” value in [1] (1 µM) was 15%; in [2] (1 µM) it was 0%; in assay [3] (1 µM), 0%; in assay [4] (1 µM) it was 0%; in [5] (1 µM), 0%; in [6] (1 µM), 0%. The “%Inh” value in assay [7] (1 µM) was found to be 0%; in assay [8] (1 µM), 17%; in [9] (1 µM), 0%; in assay [10] (1 µM) it was 0%.

With `CCn1c(-c2ccccn2)nc2cnccc21` [SB-736398], the “%Inh” value in [1] (setting [11]) is reported as 5%; in assay [2] (setting [11]), 8%; in assay [3] (setting [11]), 19%; in [4] (setting [11]), 11%; in assay [5] (setting [11]) it was 0%; in assay [6] (setting [11]), 15%. Further, the “%Inh” value in [7] (setting [11]) was 0%; in assay [8] (setting [11]), 21%; in assay [9] (setting [11]) it was 6%; in [10] (setting [11]), 0%.

`CN(C)CCN(C)C(=O)c1cc(-c2ccncc2)c(-c2ccc(Cl)c(O)c2)o1.Cl.Cl` [SB-710397]: the “%Inh” value in assay [1] (setting [11]) worked out at 23%; in [2] (setting [11]) it was 0%; in [3] (setting [11]), 9%; in assay [4] (setting [11]), 0%; in [5] (setting [11]), 0%; in [6] (setting [11]), 30%. Also, the “%Inh” value in assay [7] (setting [11]) worked out at 0%; in [8] (setting [11]) it was 45%; in [9] (setting [11]), 5%; in [10] (setting [11]), 0%.
